High-throughput results (PubChem BioAssay)
aSyn yeast rescue – qHTS of alpha-syn Inhibitors: NCGC Sytravon Library Screen. hit rate 0.02% among 94,000. S. cerevisiae alpha-synuclein toxicity rescue, BacTiter-Glo growth, 24 h. Potency, µM (doses to about 46.1 µM), hits mostly activators. AID 1347070, 2019; active = well fitted activation curve with a large enough effect; note: 0% is about no effect
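Growth restoration measured by BacTiter-Glo luminescence after 24 hr at 30 deg C; alpha-synuclein yeast, raffinose-pregrown to mid-log, were added at OD600=0.02 in galactose medium onto pinned compounds.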
Starred values were filed as active, the others as inactive. The sample as a whole holds a higher share of hits than the screen did. Potency is the fitted concentration of half-maximal effect.

Results for Cc1ccccc1C(=O)NC1(C(F)(F)F)N=C(c2ccccc2)N(C2CCCCC2)C1=O (configuration not stated) ?
aSyn yeast rescue: inactive

Results for Nc1c(C(=O)Nc2ccccc2Cl)nnn1Cc1cccc(Cl)c1 ?
aSyn yeast rescue: inactive

Results for CC(C)c1ccc(CNc2nc(-c3ccco3)nn2C(=O)c2ccc([N+](=O)[O-])cc2)cc1 ?
aSyn yeast rescue: inactive

How did COc1cc(NC(=O)C2CCN(S(=O)(=O)c3c(C)noc3/C=C/c3ccccc3F)CC2)cc(OC)c1OC do in these assays?
aSyn yeast rescue: inactive

What do the screens show for `CCOC(=O)c1cc(-c2ccccc2)n(CCCC(=O)Nc2ccc(C)c(Cl)c2)c1C`?
aSyn yeast rescue: inactive

How did CCOc1ccc(-n2nc(CO)c(C(=O)NCc3ccc(Cl)cc3)n2)cc1 do in these assays?
aSyn yeast rescue: inactive

How did CN(Cc1ccccc1)C(=O)Cn1c(=O)c2cccn2c2ccc(F)cc21 do in these assays?
aSyn yeast rescue: inactive

Results for COc1cccc2c1Oc1ncccc1N(C(=O)CCC(=O)NC(C)C)C2 ?
aSyn yeast rescue: inactive

How did O=S(=O)(Nc1ccc2nc(-c3ccc(F)cc3)oc2c1)c1ccccc1 do in these assays?
aSyn yeast rescue: 20µM*

How did CCN(CC)c1nn2c(=O)c(C(=O)NCCc3ccc(C)cc3)cnc2s1 do in these assays?
aSyn yeast rescue: inactive

Results for Cc1ccc(NC(=O)CN2C(=O)CCn3nc(-c4cccn4C)cc32)cc1 ?
aSyn yeast rescue: inactive

How did Cc1c(NC(=O)c2cc3ccccc3o2)cccc1-c1nc2ccccc2o1 do in these assays?
aSyn yeast rescue: inactive

What do the screens show for `Cc1ccc([N+](=O)[O-])cc1S(=O)(=O)N1CCn2cccc2C1c1ccccc1F` (configuration not stated)?
aSyn yeast rescue: inactive

How did Cc1oc(-c2ccc(C(=O)Nc3ccc(F)cc3F)cc2)nc1COc1ccccc1 do in these assays?
aSyn yeast rescue: inactive

Results for Cc1ccc(-c2nnc(SCC(=O)NCc3ccccc3)o2)cc1 ?
aSyn yeast rescue: inactive

Results for Cc1ccccc1Cn1c(=O)n(CCCCC(=O)NCc2ccccc2Cl)c(=O)c2ccccc21 ?
aSyn yeast rescue: inactive

Results for O=C(NCCc1ccccc1)c1ccc(Cn2c(SCc3ccccc3F)nc3cccnc32)cc1 ?
aSyn yeast rescue: inactive

What do the screens show for `COc1ccc2c(c1)Cc1sc(NC(=O)c3ccc(Cl)cc3)nc1-2`?
aSyn yeast rescue: inactive

What do the screens show for `COc1ccc(-c2cn3c(n2)sc2cc(C(=O)NCCc4ccccc4)ccc23)cc1`?
aSyn yeast rescue: inactive

What do the screens show for `Cc1ccc(CCNC(=O)CS(=O)Cc2nc(-c3ccccc3C)oc2C)cc1` (configuration not stated)?
aSyn yeast rescue: inactive

How did O=c1cc(-c2ccccc2)n2c(SCc3ccc(F)cc3)nnc2[nH]1 do in these assays?
aSyn yeast rescue: inactive

How did O=C(Cc1ccccc1)N(Cc1cccnc1)c1nc2c(Cl)cccc2s1 do in these assays?
aSyn yeast rescue: 14.1µM*

How did Cc1ccc(C2c3[nH]c4ccccc4c3CCN2C(=O)CSc2ccccc2)cc1 (configuration not stated) do in these assays?
aSyn yeast rescue: 14.1µM*

What do the screens show for `O=C(Cc1ccc(F)cc1)NC1CC(=O)N(c2ccccc2)C1` (configuration not stated)?
aSyn yeast rescue: inactive
